Laboratory results published in PubChem BioAssay (NCATS).
Results filed as inconclusive are left out. The source made the active and inactive calls. Unless noted, calls follow the shape of the dose curve; as a rule, active = well fitted curve in the direction sought with a large enough effect; inconclusive = small, poorly fitted or top-dose-only effect, or another doubt; inactive = no such curve, though single readings can be large; an effect the other way counts as inactive or inconclusive.

Experiments:
[1] = target: Cytochrome P450 1A2 (Homo sapiens) (UniProt P05177); assay: p450-cyp1a2 (AID 410; calls by dose curve; also: potency is read from the fitted curve at half-maximal effect)
Chain of Cytochrome P450 1A2 (Homo sapiens) (P05177 whole entry, looked up): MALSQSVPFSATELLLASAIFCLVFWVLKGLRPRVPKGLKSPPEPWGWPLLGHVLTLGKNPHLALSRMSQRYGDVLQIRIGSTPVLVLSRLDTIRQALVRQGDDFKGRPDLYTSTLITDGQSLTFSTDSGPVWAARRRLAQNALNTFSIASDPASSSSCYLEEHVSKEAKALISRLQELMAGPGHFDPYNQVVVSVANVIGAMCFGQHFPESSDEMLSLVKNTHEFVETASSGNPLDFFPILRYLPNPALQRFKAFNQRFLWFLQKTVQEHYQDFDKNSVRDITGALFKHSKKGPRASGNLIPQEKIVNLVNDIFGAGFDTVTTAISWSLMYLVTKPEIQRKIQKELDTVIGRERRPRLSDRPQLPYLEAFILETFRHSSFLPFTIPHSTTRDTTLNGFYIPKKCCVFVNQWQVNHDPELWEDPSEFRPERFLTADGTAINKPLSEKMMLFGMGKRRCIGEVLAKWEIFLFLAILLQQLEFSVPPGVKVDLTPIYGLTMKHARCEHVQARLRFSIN
Summary of the method: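 Luminescent demethylation readout: Luciferin-ME (100uM, equal to Km) turned over by 20nM CYP1A2 for 60 min at room temperature after NADPH regeneration addition, following 10 min compound preincubation. Normalization used 57 uM furafylline as full inhibition.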

[2] = target: Cytochrome P450 3A4 (Homo sapiens) (UniProt P08684); assay: qHTS Assay for Activators of Cytochrome P450 3A4 (AID 885); also: nearly all actives have a fitted effect of over 65% in size
Chain of Cytochrome P450 3A4 (Homo sapiens) (P08684 whole entry, looked up): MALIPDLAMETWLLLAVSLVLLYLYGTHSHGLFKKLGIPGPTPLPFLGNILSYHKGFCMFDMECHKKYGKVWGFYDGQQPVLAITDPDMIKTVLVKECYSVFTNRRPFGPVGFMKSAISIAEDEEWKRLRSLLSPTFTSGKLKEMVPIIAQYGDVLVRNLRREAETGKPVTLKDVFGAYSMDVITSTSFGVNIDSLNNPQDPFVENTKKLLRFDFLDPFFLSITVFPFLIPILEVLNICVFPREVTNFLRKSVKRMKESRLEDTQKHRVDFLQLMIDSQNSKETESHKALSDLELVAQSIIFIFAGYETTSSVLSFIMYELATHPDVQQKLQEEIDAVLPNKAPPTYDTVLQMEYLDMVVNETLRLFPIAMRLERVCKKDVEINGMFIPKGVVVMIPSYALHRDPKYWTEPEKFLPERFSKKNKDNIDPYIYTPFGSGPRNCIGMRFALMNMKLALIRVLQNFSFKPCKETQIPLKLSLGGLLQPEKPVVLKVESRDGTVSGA
Summary of the method: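 Activators are scored by enhanced luminescence from CYP3A4 conversion of luciferin-PPXE (25uM, equal to KM) to luciferin, after 60 min at RT with an NADPH-regenerating system.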

[3] = target: Cytochrome P450 2C9 (Homo sapiens) (UniProt P11712); assay: qHTS Assay for Inhibitors and Substrates of Cytochrome P450 2C9 (AID 883); also: potency is read from the fitted curve at half-maximal effect; nearly all actives have a fitted effect of over 60% in size
Chain of Cytochrome P450 2C9 (Homo sapiens) (P11712 whole entry, looked up): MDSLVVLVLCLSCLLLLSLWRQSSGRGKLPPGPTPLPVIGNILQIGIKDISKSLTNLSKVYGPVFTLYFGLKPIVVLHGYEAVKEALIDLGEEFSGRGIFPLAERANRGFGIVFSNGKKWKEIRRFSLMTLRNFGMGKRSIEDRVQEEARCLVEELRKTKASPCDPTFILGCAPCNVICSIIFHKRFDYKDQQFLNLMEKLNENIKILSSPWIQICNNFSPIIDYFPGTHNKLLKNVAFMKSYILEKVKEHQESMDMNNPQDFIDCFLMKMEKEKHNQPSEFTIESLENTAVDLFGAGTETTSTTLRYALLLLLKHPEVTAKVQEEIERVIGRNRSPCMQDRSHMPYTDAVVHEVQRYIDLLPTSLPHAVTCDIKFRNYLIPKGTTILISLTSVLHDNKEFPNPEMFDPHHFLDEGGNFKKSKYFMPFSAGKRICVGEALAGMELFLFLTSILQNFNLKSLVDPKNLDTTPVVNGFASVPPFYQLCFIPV
Summary of the method: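 A luminogenic readout tracked human CYP2C9 (10nM) converting deoxyluciferin (100uM, at KM) in 25mM KPO4 during 60 min at 37C with regenerated NADPH. Values normalized to 57uM sulphaphenazole as complete inhibition.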

[4] = target: Cytochrome P450 3A4 (Homo sapiens) (UniProt P08684); assay: qHTS Assay for Inhibitors and Substrates of Cytochrome P450 3A4 (AID 884); also: series mostly up to about 57 µM; nearly all actives have a fitted effect of over 50% in size
Summary of the method: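 Luminescent readout of luciferin produced by CYP3A4 (20 nM) dealkylation of Luciferin-PPXE, 25 uM (its KM). NADPH-driven reaction ran 60 min at RT after 10 min compound preincubation; data scaled to 57 uM ketoconazole as 100% inhibition.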

[5] = target: Cytochrome P450 2C19 (Homo sapiens) (UniProt P33261); assay: qHTS Assay for Inhibitors and Substrates of Cytochrome P450 2C19 (AID 899); also: potency is read from the fitted curve at half-maximal effect; nearly all actives have a fitted effect of over 60% in size
Chain of Cytochrome P450 2C19 (Homo sapiens) (P33261 whole entry, looked up): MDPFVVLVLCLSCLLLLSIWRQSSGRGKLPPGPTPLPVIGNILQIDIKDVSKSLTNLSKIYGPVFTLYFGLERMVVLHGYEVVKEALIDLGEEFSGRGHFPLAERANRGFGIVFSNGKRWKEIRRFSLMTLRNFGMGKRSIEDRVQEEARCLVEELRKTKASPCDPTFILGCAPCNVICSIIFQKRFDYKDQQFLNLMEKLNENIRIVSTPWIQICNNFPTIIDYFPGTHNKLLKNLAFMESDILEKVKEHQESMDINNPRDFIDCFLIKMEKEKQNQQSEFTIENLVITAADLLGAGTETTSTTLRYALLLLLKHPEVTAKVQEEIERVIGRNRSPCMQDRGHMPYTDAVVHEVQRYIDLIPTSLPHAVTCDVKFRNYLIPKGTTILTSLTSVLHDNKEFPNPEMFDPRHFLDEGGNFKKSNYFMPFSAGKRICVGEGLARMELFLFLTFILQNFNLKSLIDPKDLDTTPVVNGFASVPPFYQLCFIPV
Summary of the method: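 NADPH-dependent conversion of Luciferin-H EGE (10uM, at KM) by 5nM enzyme in 50mM KPO4, 60 min at 37C following 10 min compound preincubation. Stopped with luciferin detection buffer; luminescence read after 20 min.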

[6] = target: 3',5'-cyclic-AMP phosphodiesterase 4B (Homo sapiens) (UniProt Q07343); assay: qHTS Assay for Inhibitors of PDE-IV (AID 607; active = well fitted activation curve with a large enough effect in the main read-out, with a control signal flat, not every such curve was filed as active)
Chain of 3',5'-cyclic-AMP phosphodiesterase 4B (Homo sapiens) (Q07343 whole entry, looked up): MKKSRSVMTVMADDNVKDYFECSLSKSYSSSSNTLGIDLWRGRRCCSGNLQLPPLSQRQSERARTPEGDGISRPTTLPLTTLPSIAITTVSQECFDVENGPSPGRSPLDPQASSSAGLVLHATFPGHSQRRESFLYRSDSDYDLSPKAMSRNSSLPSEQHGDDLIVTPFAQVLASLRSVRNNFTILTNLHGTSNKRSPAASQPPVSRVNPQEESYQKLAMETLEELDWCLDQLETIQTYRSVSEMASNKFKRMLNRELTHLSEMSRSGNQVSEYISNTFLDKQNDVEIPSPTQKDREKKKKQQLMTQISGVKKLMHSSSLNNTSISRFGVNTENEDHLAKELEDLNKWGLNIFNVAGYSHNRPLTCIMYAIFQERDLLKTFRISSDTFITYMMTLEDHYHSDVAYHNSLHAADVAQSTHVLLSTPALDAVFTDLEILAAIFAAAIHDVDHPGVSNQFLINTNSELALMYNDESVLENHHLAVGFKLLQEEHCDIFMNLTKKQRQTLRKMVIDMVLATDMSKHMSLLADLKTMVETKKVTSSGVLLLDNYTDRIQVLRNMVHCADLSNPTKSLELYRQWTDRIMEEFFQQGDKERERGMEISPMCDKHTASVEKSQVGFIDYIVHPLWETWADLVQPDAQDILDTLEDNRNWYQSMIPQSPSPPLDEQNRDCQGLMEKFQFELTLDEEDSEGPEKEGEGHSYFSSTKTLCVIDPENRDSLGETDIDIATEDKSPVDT
Summary of the method: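 The readout is membrane depolarisation from a cAMP-sensing CNG channel, detected with a potential dye at ex 535/em 590. Cells were HEK293-derived (endogenous PDE-IV) at 1000 cells/well, titrated up to 22.9 uM final.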

For CCc1c2c(nc3c(C(C)C)cccc13)-c1cccc(=O)n1C2, the Potency [1] was 0.398 µM (active) and the Potency [2] was “inactive”.
In the case of CCCC[C@@H]1C[C@H]1C(NC(=O)c1ccco1)c1ccc(Cl)cc1 (some centres undefined), the Potency [1] is reported as 0.794 µM (active), the Potency [3] is reported as 3.98 µM (active) and the Potency [4] is reported as “inactive”. For the same compound, the Potency [5] was 0.316 µM (active).
With CCCC/C=C/C(NC(=O)Oc1cccc(C(F)(F)F)c1)c1ccccc1 (centres undefined) the Potency [1] was 2.51 µM (active), the Potency [6] was “inactive” and the Potency [2] was “inactive”. The Potency [5] was 3.16 µM (active).
With CCC/C=C(\CCC)C(NC(=O)C(C)(C)C)c1ccc(C(=O)OC)cc1 (centres undefined) the Potency [1] was “inactive” and the Potency [2] was “inactive”.
CCc1cccc2c(-c3ccccc3)c3c(nc12)OCC3 was tested, and the Potency [1] was 0.316 µM (active) and the Potency [5] was 7.94 µM (active).
